# PubChem BioAssay
# Activity calls are given as the source filed them.
# What was measured:
# [1] = binders of probe aFSTL3 on microarray, primary screen, stem cell growth factor project, biochemical, small-molecule microarray, fluorescence 635/667 (AID 1064); settings: higher = more signal;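 further: measures binding of the biotinylated anti-FSTL3 antibody to printed compounds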
# [2] = binders from COS7 lysate, DM2A8 probe, primary screen, torsin A project, cell lysate, small-molecule microarray, fluorescence 635/667 (AID 1065); settings: higher = more signal, COS7 lysate expressing mutant human TOR1A
# [3] = binders of probe aFGF2 on microarray, primary screen, stem cell growth factor project, biochemical, small-molecule microarray, fluorescence 635/667 (AID 1067); settings: higher = more signal;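 further: measures binding of biotinylated aFGF2 protein to printed compounds on slides; z-score merges feature fluorescence and signal-to-noise across triplicate slides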
# [4] = binders of probe aFGF10 on microarray, primary screen, stem cell growth factor project, biochemical, small-molecule microarray, fluorescence 635/667 (AID 1071); settings: higher = more signal;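 further: score merges 667 nm spot intensity and signal to noise from triplicate slides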
# [5] = target: Neurogenic locus notch homolog protein 2 (Homo sapiens) (UniProt Q04721); assay: Notch2 binders on small-molecule microarrays, primary screen, biochemical, small-molecule microarray, 635 nm fluorescence, stem cell growth factors (AID 1073); settings: Notch2 binding, higher = more signal
# [6] = target: Pro-neuregulin-1, membrane-bound isoform (Homo sapiens) (UniProt Q02297); assay: NRG1 binders on small-molecule microarrays, primary screen, psychiatric disease protein project, biochemical, small-molecule microarray, fluorescence 635/667 (AID 1075); settings: NRG1 binding, 635 nm fluorescence, higher = more signal;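 further: score combines 667 nm spot fluorescence with signal to noise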
# [7] = system: Neuregulin-1 EGF-like domain; assay: binders of neuregulin-1 EGF-like domain, primary screen, biochemical, small-molecule microarray, 635 nm fluorescence (AID 1081); settings: small-molecule microarray binding, higher = more signal;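 further: binding of the protein to compounds printed on small-molecule microarray slides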
# [8] = FRG1 promoter luciferase signal modulators, primary screen, FRG1 inhibition for FSHD, cell-based, C2C12 myotubes, firefly/Renilla luciferase, luminescence (AID 1084); settings: higher = more signal, called active from +8 up or from −8 down
# [9] = binders of probe aFST on microarray, primary screen, stem cell growth factor project, biochemical, small-molecule microarray, fluorescence 635/667 (AID 1086); settings: higher = more signal;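 further: score merges 667 nm fluorescence with signal-to-noise of each printed compound spot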
# [10] = binders of probe aHhip on microarray, primary screen, stem cell growth factor project, biochemical, small-molecule microarray, fluorescence 635/667 (AID 1087); settings: higher = more signal;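 further: score merges spot fluorescence at 667nm with spot signal to noise ratio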
# [11] = system: PRMT1 (protein arginine N-methyltransferase 1); assay: PRMT1 binders on small-molecule microarrays, primary screen, biochemical, small-molecule microarray, 635 nm fluorescence (AID 1088); settings: small-molecule microarray binding, higher = more signal;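 further: binding of Prmt1 protein to compounds spotted on small-molecule microarray slides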
# [12] = yeast growth modulation, basal conditions, primary screen, YJM789 clinical isolate, OD600, 24 h (AID 1089);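 further: growth of clinical yeast isolate S. cerevisiae YJM 789 seeded 1000 cells per well; test concentration not given here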; settings: S. cerevisiae YJM789 growth, higher = more signal, called active from +8 up or from −8 down
# [13] = fission yeast growth modulation, primary screen, strain 972, OD600, 24 h, no modulator (AID 1090);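 further: basal condition with compound alone and no growth modifier present; test concentration not given here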; settings: S. pombe 972 growth, higher = more signal, called active from +8 up or from −8 down
# [14] = S. cerevisiae growth modulation with rapamycin, primary screen, strain BY4716, OD600, 96 h (AID 1091); settings: higher = more signal, called active from +8 up or from −8 down; further: test concentration not given here
# [15] = target: Torsin-1A-interacting protein 2 (Homo sapiens) (UniProt Q8NFQ8); assay: LULL1 binders on small-molecule microarray, primary screen, cell lysate, human LULL1 lysate, 635/667 nm fluorescence (AID 1092); settings: hLULL1 lysate binding, 635 nm fluorescence, higher = more signal;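 further: probe is lysate of COS7 cells overexpressing human LULL1; score merges per-feature 667 nm fluorescence with signal-to-noise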
# [16] = E. coli growth modulation, two-sided OD650, primary screen, E. coli filamentation project, strain DRC41, 24 h (AID 1093); settings: OD650, 24 h, higher = more signal, called active from +8 up or from −8 down;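 further: MC1000 strain lacking acrAB efflux and sulA so SOS filamentation is blocked; test concentration not given here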
# [17] = small-molecule microarray binders of probe aLefty2, primary screen, biochemical, biotinylated probe, 635/667 nm fluorescence (AID 1094); settings: higher = more signal;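 further: score merges spot fluorescence near 667 nm with spot signal-to-noise ratio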
# [18] = system: Noggin (protein binding on small-molecule microarray); assay: Noggin binders on small-molecule microarray, primary screen, biochemical, 635/667 nm fluorescence (AID 1095); settings: 635 nm fluorescence, higher = more signal;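 further: score merges 667 nm feature fluorescence with signal to noise over triplicate slides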
# [19] = target: Neurogenic locus notch homolog protein 3 (Homo sapiens) (UniProt Q9UM47); assay: NOTCH3 binders on small-molecule microarray, primary screen, biochemical, 635/667 nm fluorescence (AID 1096); settings: NOTCH3 binding, 635 nm fluorescence, higher = more signal
# [20] = small-molecule microarray binders of probe aEGFR, primary screen, biochemical, biotinylated probe, 635/667 nm fluorescence (AID 1097); settings: higher = more signal;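 further: probe is a biotinylated anti-EGFR antibody binding compounds printed on slides; score combines fluorescence near 667 nm and signal to noise of each spot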
# Chain of Pro-neuregulin-1, membrane-bound isoform (Homo sapiens) (Q02297 whole entry, looked up, the tested form may be a part, canonical isoform): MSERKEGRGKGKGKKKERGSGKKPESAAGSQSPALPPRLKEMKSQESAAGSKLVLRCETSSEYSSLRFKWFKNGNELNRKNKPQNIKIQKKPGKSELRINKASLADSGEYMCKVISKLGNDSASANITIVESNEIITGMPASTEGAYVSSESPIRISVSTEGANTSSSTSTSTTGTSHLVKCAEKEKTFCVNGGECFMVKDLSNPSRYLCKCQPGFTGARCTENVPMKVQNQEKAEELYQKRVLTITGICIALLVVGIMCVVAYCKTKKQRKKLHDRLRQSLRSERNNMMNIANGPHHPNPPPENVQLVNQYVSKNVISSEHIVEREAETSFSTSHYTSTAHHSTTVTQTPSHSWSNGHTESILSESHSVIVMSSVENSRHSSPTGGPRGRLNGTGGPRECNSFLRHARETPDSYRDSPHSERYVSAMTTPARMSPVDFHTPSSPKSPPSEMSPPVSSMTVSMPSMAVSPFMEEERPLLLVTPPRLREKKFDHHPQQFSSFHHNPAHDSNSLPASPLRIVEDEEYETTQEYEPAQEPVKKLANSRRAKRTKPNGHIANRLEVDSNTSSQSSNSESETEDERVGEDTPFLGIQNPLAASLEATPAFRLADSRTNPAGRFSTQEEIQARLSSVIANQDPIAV
# Chain of Torsin-1A-interacting protein 2 (Homo sapiens) (Q8NFQ8 whole entry, looked up): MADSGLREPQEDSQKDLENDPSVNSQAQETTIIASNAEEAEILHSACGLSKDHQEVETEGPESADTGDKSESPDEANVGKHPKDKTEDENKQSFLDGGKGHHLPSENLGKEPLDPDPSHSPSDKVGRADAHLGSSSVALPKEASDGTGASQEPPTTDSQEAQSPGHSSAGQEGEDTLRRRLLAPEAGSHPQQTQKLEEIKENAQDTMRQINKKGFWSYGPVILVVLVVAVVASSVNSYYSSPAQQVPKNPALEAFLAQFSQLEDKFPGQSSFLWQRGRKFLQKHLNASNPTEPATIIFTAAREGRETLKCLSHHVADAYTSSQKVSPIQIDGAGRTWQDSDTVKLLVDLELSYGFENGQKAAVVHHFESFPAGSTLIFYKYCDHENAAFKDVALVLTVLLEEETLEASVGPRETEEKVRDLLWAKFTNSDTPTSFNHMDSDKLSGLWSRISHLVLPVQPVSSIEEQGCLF
# Chain of Neurogenic locus notch homolog protein 2 (Homo sapiens) (Q04721 whole entry, looked up, canonical isoform): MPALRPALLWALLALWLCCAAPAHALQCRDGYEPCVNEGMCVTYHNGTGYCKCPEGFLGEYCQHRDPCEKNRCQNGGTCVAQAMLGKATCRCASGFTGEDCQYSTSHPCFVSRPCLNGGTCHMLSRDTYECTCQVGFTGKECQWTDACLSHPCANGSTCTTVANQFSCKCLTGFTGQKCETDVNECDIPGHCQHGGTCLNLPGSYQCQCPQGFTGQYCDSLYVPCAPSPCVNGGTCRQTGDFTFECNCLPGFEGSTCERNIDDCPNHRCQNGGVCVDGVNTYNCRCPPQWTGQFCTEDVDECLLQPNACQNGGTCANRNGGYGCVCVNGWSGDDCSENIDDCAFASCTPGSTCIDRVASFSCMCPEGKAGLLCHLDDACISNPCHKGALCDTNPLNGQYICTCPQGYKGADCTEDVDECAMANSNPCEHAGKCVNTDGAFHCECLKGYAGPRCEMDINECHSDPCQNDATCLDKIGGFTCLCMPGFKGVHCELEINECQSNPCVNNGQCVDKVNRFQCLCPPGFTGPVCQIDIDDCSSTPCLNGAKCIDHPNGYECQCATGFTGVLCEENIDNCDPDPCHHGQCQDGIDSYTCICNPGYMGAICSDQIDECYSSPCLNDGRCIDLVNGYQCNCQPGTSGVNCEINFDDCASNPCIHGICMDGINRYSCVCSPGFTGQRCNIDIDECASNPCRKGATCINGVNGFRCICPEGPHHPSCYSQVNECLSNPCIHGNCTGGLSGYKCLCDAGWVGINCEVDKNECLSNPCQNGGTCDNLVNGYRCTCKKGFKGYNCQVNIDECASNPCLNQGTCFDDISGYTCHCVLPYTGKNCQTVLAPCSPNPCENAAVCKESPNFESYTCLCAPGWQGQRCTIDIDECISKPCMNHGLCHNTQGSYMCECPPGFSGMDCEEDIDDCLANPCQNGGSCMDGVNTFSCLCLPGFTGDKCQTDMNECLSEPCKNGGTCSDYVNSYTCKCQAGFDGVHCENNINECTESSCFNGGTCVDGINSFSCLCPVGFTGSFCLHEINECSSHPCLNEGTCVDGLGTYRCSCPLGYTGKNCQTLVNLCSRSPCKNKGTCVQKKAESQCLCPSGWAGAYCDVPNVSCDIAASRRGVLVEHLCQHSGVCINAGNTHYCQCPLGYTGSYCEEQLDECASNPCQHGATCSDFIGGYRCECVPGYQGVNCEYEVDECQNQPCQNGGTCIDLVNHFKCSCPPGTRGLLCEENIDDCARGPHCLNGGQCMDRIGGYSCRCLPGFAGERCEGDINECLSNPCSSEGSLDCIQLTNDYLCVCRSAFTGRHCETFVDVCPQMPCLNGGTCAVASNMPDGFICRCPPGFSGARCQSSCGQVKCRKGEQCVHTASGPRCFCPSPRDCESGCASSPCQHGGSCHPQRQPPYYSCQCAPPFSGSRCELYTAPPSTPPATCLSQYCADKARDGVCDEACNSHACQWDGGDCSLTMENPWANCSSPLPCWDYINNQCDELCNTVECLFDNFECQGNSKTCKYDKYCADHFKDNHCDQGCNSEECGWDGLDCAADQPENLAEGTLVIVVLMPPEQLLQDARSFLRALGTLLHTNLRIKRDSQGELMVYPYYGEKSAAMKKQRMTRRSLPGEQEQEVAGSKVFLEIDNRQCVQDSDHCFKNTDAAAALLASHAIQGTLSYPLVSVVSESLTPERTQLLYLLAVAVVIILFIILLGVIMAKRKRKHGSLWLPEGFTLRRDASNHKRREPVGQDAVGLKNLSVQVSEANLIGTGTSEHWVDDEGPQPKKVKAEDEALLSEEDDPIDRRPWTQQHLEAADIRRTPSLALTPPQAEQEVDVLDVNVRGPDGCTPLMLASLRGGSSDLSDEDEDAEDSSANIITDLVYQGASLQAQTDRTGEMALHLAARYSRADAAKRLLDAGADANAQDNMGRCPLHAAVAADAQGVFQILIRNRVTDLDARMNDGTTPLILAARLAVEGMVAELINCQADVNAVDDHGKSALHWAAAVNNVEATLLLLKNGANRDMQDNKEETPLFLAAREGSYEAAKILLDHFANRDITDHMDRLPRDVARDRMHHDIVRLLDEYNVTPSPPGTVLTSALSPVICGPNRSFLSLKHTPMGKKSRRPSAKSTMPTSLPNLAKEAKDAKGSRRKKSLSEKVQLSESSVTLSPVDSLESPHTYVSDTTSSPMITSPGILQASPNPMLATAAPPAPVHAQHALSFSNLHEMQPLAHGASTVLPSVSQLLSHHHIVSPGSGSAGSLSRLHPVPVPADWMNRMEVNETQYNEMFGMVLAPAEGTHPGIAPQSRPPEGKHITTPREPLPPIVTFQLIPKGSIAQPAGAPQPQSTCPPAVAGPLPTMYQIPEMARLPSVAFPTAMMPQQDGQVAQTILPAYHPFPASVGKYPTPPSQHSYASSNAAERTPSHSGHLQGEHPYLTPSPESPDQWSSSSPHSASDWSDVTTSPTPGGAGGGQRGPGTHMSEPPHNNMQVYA
smiles,measurement,setting,value
COC(=O)[C@]1(CCS(=O)(=O)c2ccccc2)N=C(c2ccc(OCCCO)cc2)O[C@@H]1c1ccccc1CN=[N+]=[N-],composite z-score,[1],0.0312
same,composite z-score,[2],0.419
same,composite z-score,[3],0.0794
same,composite z-score,[4],0.169
same,composite z-score,[5],1.12
same,composite z-score,[6],0.959
same,composite z-score,[7],1.35
same,z-score,[8],-1.96 (inactive)
same,composite z-score,[9],0.284
same,composite z-score,[10],-0.346
same,composite z-score,[11],1.54
same,z-score,[12],1.6 (inactive)
same,z-score,[13],1.13 (inactive)
same,z-score,[14],37 (active)
same,composite z-score,[15],3.09
same,z-score,[16],-0.33 (inactive)
same,composite z-score,[17],0.0956
same,composite z-score,[18],0.839
same,composite z-score,[19],0.941
same,composite z-score,[20],-0.0972
CN1C(=O)C2C=CC(C(O)C3CCCCC3)N(N3CCCCC3)C2C1=O (stereo not given),composite z-score,[1],-0.0863
same,composite z-score,[2],1.54
same,composite z-score,[3],0.156
same,composite z-score,[4],0.644
same,composite z-score,[5],1.52
same,composite z-score,[6],1.51
same,composite z-score,[7],1.23
same,z-score,[8],0.573 (inactive)
same,composite z-score,[9],1.01
same,composite z-score,[10],0.398
same,composite z-score,[11],1.56
same,z-score,[12],0.823 (inactive)
same,z-score,[13],0.788 (inactive)
same,z-score,[14],0.884 (inactive)
same,composite z-score,[15],2.45
same,z-score,[16],-0.593 (inactive)
same,composite z-score,[17],0.25
same,composite z-score,[18],0.684
same,composite z-score,[19],1.07
same,composite z-score,[20],0.0939
CCCNC(=O)[C@@]1(c2ccc([N+](=O)[O-])cc2)CC(=O)N(C2CCCCC2)[C@@H]1c1ccc(CO)cc1I,composite z-score,[1],0.368
same,composite z-score,[2],0.983
same,composite z-score,[3],0.091
same,composite z-score,[4],0.599
same,composite z-score,[5],0.96
same,composite z-score,[6],0.456
same,composite z-score,[7],1.21
same,z-score,[8],-0.546 (inactive)
same,composite z-score,[9],0.29
same,composite z-score,[10],-0.0994
same,composite z-score,[11],1.48
same,z-score,[12],-1.58 (inactive)
same,z-score,[13],0.503 (inactive)
same,z-score,[14],1.93 (inactive)
same,composite z-score,[15],2.52
same,z-score,[16],0.422 (inactive)
same,composite z-score,[17],-0.0649
same,composite z-score,[18],1.5
same,composite z-score,[19],0.976
same,composite z-score,[20],0.0592
COC(=O)Cn1c(C(=O)N2CCCC2)cc2c1C[C@H]1CN(C(=O)c3ccccc3)[C@@](Cc3ccc(F)cc3)(C(=O)OC)[C@@H]21,composite z-score,[1],-0.366
same,composite z-score,[2],0.281
same,composite z-score,[3],-0.0329
same,composite z-score,[4],0.0839
same,composite z-score,[5],0.358
same,composite z-score,[6],2
same,composite z-score,[7],1.07
same,z-score,[8],-0.566 (inactive)
same,composite z-score,[9],0.131
same,composite z-score,[10],0.0845
same,composite z-score,[11],-0.533
same,z-score,[12],-1.98 (inactive)
same,z-score,[13],0.562 (inactive)
same,z-score,[14],-1.24 (inactive)
same,composite z-score,[15],2.03
same,z-score,[16],0.782 (inactive)
same,composite z-score,[17],-0.0199
same,composite z-score,[18],-0.405
same,composite z-score,[19],-0.251
same,composite z-score,[20],-0.363
O=C1NC(=O)C2C1C=CC(C(O)c1ccc(Br)cc1)N2Nc1ccccn1 (stereo not given),composite z-score,[1],0.253
same,composite z-score,[2],0.156
same,composite z-score,[3],0.0969
same,composite z-score,[4],1.05
same,composite z-score,[5],1.39
same,composite z-score,[6],1.8
same,composite z-score,[7],0.95
same,z-score,[8],-0.383 (inactive)
same,composite z-score,[9],0.331
same,composite z-score,[10],-0.0296
same,composite z-score,[11],0.215
same,z-score,[12],-1.26 (inactive)
same,z-score,[13],0.61 (inactive)
same,z-score,[14],-0.683 (inactive)
same,composite z-score,[15],1.18
same,z-score,[16],-0.931 (inactive)
same,composite z-score,[17],0.119
same,composite z-score,[18],0.248
same,composite z-score,[19],0.63
same,composite z-score,[20],0.315
[N-]=[N+]=NCc1ccccc1C[C@@]1(C(=O)NCCN2CCOCC2)N=C(c2ccc(OCCCO)cc2)O[C@@H]1c1ccccc1N=[N+]=[N-],composite z-score,[1],0.646
same,composite z-score,[2],1.99
same,composite z-score,[3],0.075
same,composite z-score,[4],0.879
same,composite z-score,[5],0.777
same,composite z-score,[6],0.684
same,composite z-score,[7],1.16
same,z-score,[8],-1.89 (inactive)
same,composite z-score,[9],0.75
same,composite z-score,[10],-0.0296
same,composite z-score,[11],1.37
same,z-score,[12],-1.22 (inactive)
same,z-score,[13],-0.269 (inactive)
same,z-score,[14],1.29 (inactive)
same,composite z-score,[15],3.12
same,z-score,[16],-0.704 (inactive)
same,composite z-score,[17],0.09
same,composite z-score,[18],0.622
same,composite z-score,[19],0.842
same,composite z-score,[20],-0.0738
O=C1C[C@@](C(=O)NCC(F)(F)F)(c2ccc([N+](=O)[O-])cc2)[C@@H](c2ccc(CO)cc2)N1C1CCCCC1,composite z-score,[1],0.99
same,composite z-score,[2],1.2
same,composite z-score,[3],0.0216
same,composite z-score,[4],0.606
same,composite z-score,[5],0.303
same,composite z-score,[6],1.24
same,composite z-score,[7],1.37
same,z-score,[8],0.265 (inactive)
same,composite z-score,[9],0.243
same,composite z-score,[10],0.554
same,composite z-score,[11],1.56
same,z-score,[12],-0.748 (inactive)
same,z-score,[13],-0.209 (inactive)
same,z-score,[14],-0.917 (inactive)
same,composite z-score,[15],3.48
same,z-score,[16],0.258 (inactive)
same,composite z-score,[17],0.11
same,composite z-score,[18],0.956
same,composite z-score,[19],0.823
same,composite z-score,[20],-0.0271
[N-]=[N+]=Nc1ccccc1[C@H]1OC(c2ccc(OCCCO)cc2)=N[C@@]1(CCS(=O)(=O)c1ccccc1)C(=O)N1CCCCC1,composite z-score,[1],1.26
same,composite z-score,[2],0.526
same,composite z-score,[3],0.0056
same,composite z-score,[4],0.699
same,composite z-score,[5],1.43
same,composite z-score,[6],1.46
same,composite z-score,[7],1.2
same,z-score,[8],1.8 (inactive)
same,composite z-score,[9],1.24
same,composite z-score,[10],-0.201
same,composite z-score,[11],1.51
same,z-score,[12],-0.347 (inactive)
same,z-score,[13],0.189 (inactive)
same,z-score,[14],2.73 (inactive)
same,composite z-score,[15],3.16
same,z-score,[16],-0.413 (inactive)
same,composite z-score,[17],0.428
same,composite z-score,[18],0.0467
same,composite z-score,[19],1.12
same,composite z-score,[20],0.176
COCCOC(=O)N1C(=O)[C@@]2(c3cc(C#CC4=CCCCC4)ccc31)[C@H](c1ccc(O)cc1)N1[C@H](c3ccccc3)[C@H](c3ccccc3)OC(=O)[C@H]1[C@@H]2C(=O)Nc1nc2ccccc2s1,composite z-score,[1],-0.177
same,composite z-score,[2],0.441
same,composite z-score,[3],0.0323
same,composite z-score,[4],0.969
same,composite z-score,[5],1.24
same,composite z-score,[6],0.896
same,composite z-score,[7],1.23
same,z-score,[8],1.53 (inactive)
same,composite z-score,[9],1.06
same,composite z-score,[10],0.0972
same,composite z-score,[11],1.54
same,z-score,[12],0.724 (inactive)
same,z-score,[13],0.0687 (inactive)
same,z-score,[14],0.801 (inactive)
same,composite z-score,[15],3.5
same,z-score,[16],-0.249 (inactive)
same,composite z-score,[17],-0.141
same,composite z-score,[18],0.824
same,composite z-score,[19],1.04
same,composite z-score,[20],0.178
C[C@H]1ON(c2ccc(C(=O)OC(C)(C)C)cc2)[C@@H](c2ccc(O)cc2)[C@@H]1C(=O)N1C(=O)OC[C@@H]1c1ccccc1,composite z-score,[1],-0.565
same,composite z-score,[2],-0.156
same,composite z-score,[3],-0.117
same,composite z-score,[4],0.686
same,composite z-score,[5],1.42
same,composite z-score,[6],0.464
same,composite z-score,[7],1.15
same,z-score,[8],-0.308 (inactive)
same,composite z-score,[9],0.184
same,composite z-score,[10],-0.0022
same,composite z-score,[11],1.51
same,z-score,[12],0.657 (inactive)
same,z-score,[13],-1.95 (inactive)
same,z-score,[14],31.6 (active)
same,composite z-score,[15],1.69
same,z-score,[16],-0.661 (inactive)
same,composite z-score,[17],-0.33
same,composite z-score,[18],0.819
same,composite z-score,[19],1.05
same,composite z-score,[20],-0.0315
